Source: PubChem BioAssay (NCI)
Compounds without any hit were thinned out: in the full panel of roughly 79,000, 15% have a hit. The source made the active and inactive calls. Rule as the data show it: active = growth inhibition above about 70%; inactive = the rest.

Columns and labels:
[1] = NCI Yeast Anticancer Drug Screen. Data for the wt1 strain (AID 149);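 also: 0% = growth of vehicle-treated wt1 cultures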; conditions: S. cerevisiae wt1 strain (SPY 50644) growth inhibition, stronger effect = higher value
Method in brief: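 wt1 yeast, compound-treated; % growth inhibition vs vehicle control.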

[2] = NCI Yeast Anticancer Drug Screen. Data for the rad50EPP+ strain (AID 151);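 also: 0% = growth of vehicle-treated control cultures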; conditions: S. cerevisiae rad50 mutant strain, stronger effect = higher value
Method in brief: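 One strain with a rad50 alteration (rad50EPP+) was compound-treated, its growth then compared to that of vehicle controls.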

[3] = NCI Yeast Anticancer Drug Screen. Data for the mgt1 strain (AID 153); conditions: S. cerevisiae mgt1 mutant growth inhibition, stronger effect = higher value
Method in brief: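 After exposure of the mgt1 yeast mutant to compound, growth was measured and reported as inhibition compared with vehicle controls.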

[4] = NCI Yeast Anticancer Drug Screen. Data for the rad50 strain (AID 155);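 also: 0% = growth of vehicle-only cultures of the same strain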; conditions: S. cerevisiae rad50 strain growth inhibition, stronger effect = higher value
Method in brief: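 Genetically altered yeast (DNA repair pathway); compound treatment; growth inhibition vs vehicle ctrl.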

[5] = NCI Yeast Anticancer Drug Screen. Data for the mec2-1 strain (AID 157); conditions: S. cerevisiae mec2-1 strain, stronger effect = higher value
Method in brief: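 Test agents were screened against the mec2-1 yeast strain, with defined DNA repair or cell cycle alteration. Growth was scored as inhibition against vehicle-only controls.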

[6] = NCI Yeast Anticancer Drug Screen. Data for the rad14 strain (AID 159);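 also: 0% = growth of vehicle-treated control cultures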; conditions: S. cerevisiae rad14 strain growth inhibition, stronger effect = higher value
Method in brief: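 Test compounds were applied to a repair-deficient yeast strain. Its growth was then compared with that of cultures given vehicle alone, and inhibition was expressed relative to those controls.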

[7] = NCI Yeast Anticancer Drug Screen. Data for the sgs1 mgt1 strain (AID 161);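 also: 0% = growth of cultures given vehicle only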; conditions: S. cerevisiae sgs1 mgt1 strain, stronger effect = higher value
Method in brief: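 Inhibition of yeast growth, normalised to vehicle-treated controls, is reported for a strain bearing genetic alterations in DNA damage repair.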

[8] = NCI Yeast Anticancer Drug Screen. Data for the cln2 rad14 strain (AID 165);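 also: 0% = growth equal to vehicle treated cultures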; conditions: S. cerevisiae cln2 rad14 strain, stronger effect = higher value
Method in brief: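 Growth of compound-exposed yeast (cln2 rad14 genotype) measured and expressed as inhibition relative to vehicle.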

[9] = NCI Yeast Anticancer Drug Screen. Data for the bub3 strain (AID 167); conditions: S. cerevisiae bub3 mutant strain, stronger effect = higher value
Method in brief: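 Yeast carrying a defined mutation is treated with each compound, and growth is compared with that of vehicle-exposed cells to give inhibition.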

[10] = NCI Yeast Anticancer Drug Screen. Data for the wt2 strain (AID 169);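 also: 0% = growth of vehicle-treated yeast cultures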; conditions: S. cerevisiae wt2 strain growth inhibition, stronger effect = higher value
Method in brief: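 Genetically defined yeast strains from a DNA-repair/cell-cycle panel were used. Compound-exposed yeast growth was measured, and the inhibition was calculated relative to vehicle treatment.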

[11] = NCI Yeast Anticancer Drug Screen. Data for the mlh1 strain (AID 171);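 also: 0% = growth of vehicle-treated control cultures of the same strain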; conditions: S. cerevisiae mlh1 strain growth inhibition, stronger effect = higher value
Method in brief: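 Here the genetically defined yeast mutant is grown with each compound, and the extent to which its growth falls below that of vehicle-exposed cells is reported.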

[12] = NCI Yeast Anticancer Drug Screen. Data for the sgs1 strain (AID 173);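 also: 0% = growth of vehicle-only control cultures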; conditions: S. cerevisiae sgs1 mutant, stronger effect = higher value
Method in brief: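 Relative growth inhibition, referenced to vehicle, was determined in a yeast strain with a defined alteration affecting DNA damage repair or cell cycle control after compound exposure.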

[13] = NCI Yeast Anticancer Drug Screen. Data for the mlh1 rad18 strain (AID 175); conditions: S. cerevisiae mlh1 rad18 strain growth inhibition, stronger effect = higher value
Method in brief: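 In this whole-cell yeast screen, a strain with altered DNA damage repair is challenged with compound, and its growth is measured against matched vehicle-treated controls.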

[14] = NCI Yeast Anticancer Drug Screen. Data for the rad18 strain (AID 177); conditions: S. cerevisiae rad18 mutant growth inhibition, stronger effect = higher value
Method in brief: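 Screen uses a yeast strain with a defined lesion in DNA damage repair; compound effect is read as loss of growth compared to untreated vehicle cultures.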

[15] = at 5.0 µM (retest, dose inferred, filed as 0.5)
[16] = at 50.0 µM (retest, dose inferred, filed as 5.0)

Measured: growth inhibition

O=C1c2ccccc2C(=O)C1C(c1ccc(F)cc1)C1C(=O)c2ccccc2C1=O
active: [1]; at 100.0 µM 85% | [2]; at 100.0 µM 75% | [3]; at 100.0 µM 76% | [4]; at 50.0 µM 77.5% | [4]; at 100.0 µM 88% | [5]; [16] 81% | [5]; at 50.0 µM 75% | [5]; at 100.0 µM 83% | [6]; at 100.0 µM 82% | [8]; [16] 89% | [8]; at 50.0 µM 85.8% | [9]; [16] 87% | [9]; at 50.0 µM 79% | [9]; at 100.0 µM 83% | [10]; at 100.0 µM 81% | [11]; at 100.0 µM 82% | [12]; at 100.0 µM 89% | [13]; [16] 74% | [13]; at 50.0 µM 72.1% | [14]; at 100.0 µM 88%
inactive: [1]; at 1.2 µM 9% | [1]; at 3.7 µM 10% | [1]; at 11.0 µM 7% | [1]; at 33.0 µM 18% | [2]; at 1.2 µM -8% | [2]; at 3.7 µM 8% | [2]; at 11.0 µM 21% | [2]; at 33.0 µM 61% | [3]; at 1.2 µM 0% | [3]; at 3.7 µM -11% | [3]; at 11.0 µM -17% | [3]; at 33.0 µM 5% | [4]; at 1.2 µM 13% | [4]; at 3.7 µM 5% | [4]; [15] 21% | [4]; at 11.0 µM 7% | [4]; at 33.0 µM 28% | [4]; [16] 46% | [5]; at 1.2 µM -13% | [5]; at 3.7 µM -6% | [5]; [15] -14% | [5]; at 11.0 µM -14% | [5]; at 33.0 µM 6% | [6]; at 1.2 µM -20% | [6]; at 3.7 µM -20% | [6]; at 11.0 µM -52% | [6]; at 33.0 µM 0% | [7]; [15] 2% | [7]; [16] 41% | [7]; at 50.0 µM 56.2% | [8]; [15] 27% | [9]; at 1.2 µM -18% | [9]; at 3.7 µM -33% | [9]; [15] 17% | [9]; at 11.0 µM -34% | [9]; at 33.0 µM -17% | [10]; at 1.2 µM 1% | [10]; at 3.7 µM 2% | [10]; at 11.0 µM 1% | [10]; at 33.0 µM 22% | [11]; at 1.2 µM -17% | [11]; at 3.7 µM -15% | [11]; at 11.0 µM -16% | [11]; at 33.0 µM 5% | [12]; at 1.2 µM 11% | [12]; at 3.7 µM 25% | [12]; at 11.0 µM 41% | [12]; at 33.0 µM 54% | [13]; [15] 8% | [14]; at 1.2 µM -2% | [14]; at 3.7 µM -7% | [14]; at 11.0 µM 1% | [14]; at 33.0 µM 26%

Cc1ccc(C(C)C)c(C(=C2C=CC(=[N+](C)C)C=C2)c2c(C(C)C)ccc(C)c2O)c1O
active: [1]; at 11.0 µM 98% | [1]; at 33.0 µM 95% | [1]; at 100.0 µM 86% | [3]; at 11.0 µM 98% | [3]; at 33.0 µM 94% | [3]; at 100.0 µM 85% | [4]; [15] 84% | [4]; at 11.0 µM 97% | [4]; at 33.0 µM 93% | [4]; [16] 93% | [4]; at 50.0 µM 96.7% | [4]; at 100.0 µM 81% | [5]; at 11.0 µM 98% | [5]; at 33.0 µM 96% | [5]; [16] 96% | [5]; at 50.0 µM 97.5%
inactive: [1]; at 1.2 µM 1% | [1]; at 3.7 µM -2% | [2]; at 1.2 µM -1% | [2]; at 3.7 µM 1% | [2]; at 11.0 µM -1% | [2]; at 33.0 µM -3% | [2]; at 100.0 µM -8% | [3]; at 1.2 µM -2% | [3]; at 3.7 µM 0% | [4]; at 1.2 µM 4% | [4]; at 3.7 µM 16% | [5]; at 1.2 µM -1% | [5]; at 3.7 µM 16% | [5]; [15] 53%
